Measured values reported in PubChem BioAssay (NCATS).
Inconclusive results are not listed. Values without a mark were called inactive. Activity calls are given as the source filed them. The call rests on the fitted dose curve; in most records, active means well fitted cell-killing curve with a large enough effect; inconclusive means small, poorly fitted or top-dose-only effect, or effect the other way; inactive means no such curve, though single readings can be large or run the other way.

Test: Quantitative High-Throughput drug screen in 47 multiple myeloma cell lines against the NCATS MIPE library collection: Karpas417_ECACC cell viability assay (AID 1918961)
Conditions: Karpas417 myeloma viability, CellTiter-Glo ATP luminescence, 48 h; viability (% of DMSO): at 45.8 µM (top of the series)
Procedure, shortened: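 We plated 500 myeloma cells per well, pinned in MIPE 4.0 compounds, and incubated for 48 hours at 37C. ATP was then quantified with CellTiter-Glo, with DMSO and media-only wells defining 100% and 0%.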
Potency means the concentration at half of the fitted maximal effect.

Row | Compound | Potency | viability (% of DMSO)
1 | CC1(COc2ccc3c(c2)ncn3-c2ccc3cccc(N4CCC(N)CC4)c3n2)COC1 | 1180 nM (active) | –
2 | O=C(O)C1=NC(C(=O)O)CC(C=CN2c3cc(O)c(OC4OC(CO)C(O)C(O)C4O)cc3CC2C(=O)O)=C1 (stereo not drawn) | – | 146%
3 | CC(=O)O[C@]1(C(C)=O)CC[C@H]2[C@@H]3C=C(Cl)C4=CC(=O)[C@@H]5C[C@H]5[C@]4(C)[C@@H]3CC[C@@]21C | – | 112% (active)

Test: Quantitative High-Throughput drug screen in 47 multiple myeloma cell lines against the NCATS MIPE library collection: KHM11_PLB cell viability assay (AID 1918962); further: nearly all actives have a fitted effect of over 35% in size
Conditions: KHM11 myeloma cell viability, CellTiter-Glo ATP luminescence, 48 h; series mostly up to 45.8 µM; viability, % of DMSO control: at the top concentration
Procedure, shortened: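 Primary qHTS used for cherry-picking: cells at 500/well, library compounds for 48 h (37C, 5% CO2), luminescent ATP assay.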

Row | Compound | Potency | viability, % of DMSO control
4 | CCNC(=O)c1noc(-c2cc(C(C)C)c(O)cc2O)c1-c1ccc(CN2CCOCC2)cc1 | 83.3 nM (active) | –
5 | CC1(COc2ccc3c(c2)ncn3-c2ccc3cccc(N4CCC(N)CC4)c3n2)COC1 | 14.8 nM (active) | –
6 | OCCn1cc(-c2ccc3c(c2)CCC3=NO)c(-c2ccncc2)n1 | 4690 nM (active) | –
7 | CCc1cccc(CC)c1NC(=O)N1Cc2[nH]nc(NC(=O)c3ccc(N4CCN(C)CC4)cc3)c2C1 | 16600 nM (active) | –
8 | NC(=O)c1nnn(Cc2cc(Cl)c(C(=O)c3ccc(Cl)cc3)c(Cl)c2)c1N | – | 96.2%
9 | COc1cc([C@@H]2c3cc4c(cc3[C@@H](O[C@@H]3O[C@@H]5CO[C@@H](C)O[C@@H]5[C@H](O)[C@@H]3O)[C@H]3COC(=O)[C@H]23)OCO4)cc(OC)c1O | – | 81.2%
10 | CN(C)CCOc1cc(-c2cn[nH]c2)ccc1NC(=O)C1COc2ccccc2O1 (stereo not drawn) | – | 104%
11 | CN1CC(=O)NC1=NC(=O)Nc1cccc(Cl)c1 | 14800 nM (active) | –
12 | COc1ccc(CCC(=O)Nc2nc3ccc(Cl)cc3s2)cc1OC | – | 81.6%
13 | CCOC(=O)[C@H]1O[C@H]1C(=O)N[C@@H](CC(C)C)C(=O)NCCC(C)C | – | 98.3%
